# Bioassay records: PubChem BioAssay, National Center for Advancing Translational Sciences (NCATS)
# hNpr1 antagonist: blocks ANP-stimulated signaling of human Npr1 receptor; P16066; HEK293 hNpr1 GloSensor cGMP, ANP-stimulated luminescence; Potency, µM (titrated, usually from 46.3 µM), most hits filed as inhibitors; actives 1.6% (n = 76,000); calls by dose curve; also: nearly all actives have a fitted effect of over 60% in size
# Target sequence (P16066 whole entry, looked up): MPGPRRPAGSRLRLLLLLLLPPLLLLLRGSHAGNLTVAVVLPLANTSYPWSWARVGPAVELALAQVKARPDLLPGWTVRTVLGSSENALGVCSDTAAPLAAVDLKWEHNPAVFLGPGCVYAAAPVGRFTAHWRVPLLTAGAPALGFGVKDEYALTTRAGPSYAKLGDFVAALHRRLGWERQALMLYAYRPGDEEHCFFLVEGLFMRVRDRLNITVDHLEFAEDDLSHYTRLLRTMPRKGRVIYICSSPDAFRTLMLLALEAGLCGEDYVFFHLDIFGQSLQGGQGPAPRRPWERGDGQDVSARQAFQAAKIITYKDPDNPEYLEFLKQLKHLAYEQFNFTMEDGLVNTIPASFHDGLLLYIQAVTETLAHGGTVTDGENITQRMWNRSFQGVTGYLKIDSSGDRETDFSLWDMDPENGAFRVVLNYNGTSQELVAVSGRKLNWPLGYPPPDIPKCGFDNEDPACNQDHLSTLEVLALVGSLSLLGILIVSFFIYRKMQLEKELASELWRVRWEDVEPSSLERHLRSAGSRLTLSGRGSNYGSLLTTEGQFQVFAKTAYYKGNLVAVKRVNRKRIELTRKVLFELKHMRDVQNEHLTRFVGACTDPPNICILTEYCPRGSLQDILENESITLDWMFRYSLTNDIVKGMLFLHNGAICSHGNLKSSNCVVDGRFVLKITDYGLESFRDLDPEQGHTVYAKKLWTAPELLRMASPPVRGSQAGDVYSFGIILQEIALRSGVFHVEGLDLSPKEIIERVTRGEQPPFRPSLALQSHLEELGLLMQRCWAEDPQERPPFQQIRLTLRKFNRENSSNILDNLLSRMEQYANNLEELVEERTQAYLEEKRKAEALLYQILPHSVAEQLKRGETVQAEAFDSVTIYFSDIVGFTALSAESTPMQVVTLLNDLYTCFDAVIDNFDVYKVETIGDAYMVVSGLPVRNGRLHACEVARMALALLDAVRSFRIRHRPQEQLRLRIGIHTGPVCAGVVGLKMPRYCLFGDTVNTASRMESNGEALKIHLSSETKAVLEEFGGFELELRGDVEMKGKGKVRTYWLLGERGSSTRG
#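 HEK293 cells stably expressing human Npr1 and cGMP GloSensor pGS-40F, loaded 2 h with 2% GloSensor reagent, given compound 30 min at room temperature. Luminescence read before and 20 min after 0.1 nM hNppA.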
# Luciferase inh: Photinus pyralis luciferase inhibition | purified P. pyralis luciferase, luminescence, biochemical | Potency, µM (doses to about 115 µM), most hits filed as inhibitors | actives 2.5% (n = 76,000) | AID 1347043; also: nearly all actives have a fitted effect of over 65% in size
#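 Cell-free enzyme assay, 10nM P. pyralis luciferase, luciferin and ATP each at 10uM. Inhibition profiled over a 6-point titration, read as luminescence.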
# NIH3T3 tox: NIH 3T3 cell cytotoxicity; NIH 3T3 viability, CellTiter-Glo ATP luminescence, 48-72 h; Potency, µM (titrated, usually from 96.7 µM), usual class: inhibitors; actives 4.3% (n = 94,000); also: nearly all actives have a fitted effect of over 55% in size
#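 Luminescent ATP readout (CellTiter-Glo, 10 min RT) after 48 or 72 hr compound exposure of NIH 3T3 cells seeded at 400 cells/well in 1536-well format; quantitative HTS.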
# HEK cytotox: cytotoxic compounds in HEK 293 cells | HEK 293 viability, ATP luminescence (CellTiter-Glo), 48-72 h | Potency, µM (highest dose often 115 µM), hits mostly inhibitors | actives 6.6% (n = 94,000) | AID 1345083; also: nearly all actives have a fitted effect of over 60% in size
#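 Read-out: CellTiter-Glo ATP luminescence. Cells: HEK 293, 250 cells/well. Exposure: 48 or 72 hr, 37 degree Celsius.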
# A number is an active result; 0 = inactive; ? = inconclusive; - = not tested or not shown; ! = not active in a repeat. Shown are actives, neighbours in structure and some others; about 11% of the full set was active somewhere. Unless noted, calls follow the shape of the dose curve; as a rule, active = well fitted curve in the direction sought with a large enough effect; inconclusive = small, poorly fitted or top-dose-only effect, or another doubt; inactive = no such curve, though single readings can be large; an effect the other way counts as inactive or inconclusive.
SMILES,hNpr1 antagonist,Luciferase inh,NIH3T3 tox,HEK cytotox
CCCc1ccc(S(=O)(=O)N2CCN(C3(CC)CCN(C(=O)NC)C3)CC2)cc1 (configuration not stated),0,0,0,?
O=C(CC1CCCC1)N1CCC(N2C(=O)[C@H]3CN(Cc4ccccc4)C[C@H]3C2=O)CC1,-,-,0,?
COc1ccc(-c2cc(C[C@H]3CNCC[C@H]3CC(=O)NCc3cccs3)no2)cc1,0,0,89.1µM,56.2µM
COc1ccc2c(c1)CN(Cc1ccccc1)C(=O)CCN2CC(O)Cc1ccccc1 (configuration not stated),-,-,?,79.4µM
CCCNC(=O)NC[C@@H]1C=C(C)[C@H](Cc2nc3ccc(OC)cc3[nH]2)C[C@H]1C(C)C,?,0,39.8µM,?
O=C(NCc1ccccc1F)c1ccc2c(c1)CN(Cc1ccncc1F)CCO2,-,-,?,45µM
O=C(NC1CCN(Cc2ccc(-c3ccsc3)cc2)C1)C1CCCC1 (configuration not stated),-,-,0,0
Cc1ccc(CNC(=O)C2CCCCc3nnc(-c4ccccc4)n32)o1 (configuration not stated),-,-,0,0
CCOCC1(C)COc2ccc(C(=O)Nc3cccc(OC)c3)cc2N1 (configuration not stated),0,20µM,0,?
COc1cccc(-c2ccnc(-c3nnc(C)n3CCN3CCOCC3)c2)c1,0,0,0,?
COc1ccc(-c2ccc3ncc(Nc4cccc(N[S+](C)(=O)[O-])c4)n3n2)cc1OC,0,40µM,?,?
O=C(NCc1ccc(F)cc1)c1cn2cc(-c3ccccc3)sc2n1,-,-,?,79µM
O=C(Cn1cccc1-c1nc(-c2ccccc2)no1)Nc1cccc(F)c1,0,0,0,0
CCn1ncc(NC(=O)Cn2ncc3cc(-c4ccc(F)cc4F)ccc32)n1,13µM,?,?,0
COc1ccc(-c2cccc(C(=O)N3CCC(NC(=O)c4ccccc4F)CC3)c2)nn1,-,-,0,0
O=c1n(-c2ccc([N+](=O)[O-])cc2)nc2n1CCN(Cc1ccc(C(F)(F)F)cc1)C2,14µM,0,?,35µM
CC(C)c1noc(-c2cccn3c(CNC(=O)c4ccc(F)cc4Cl)nnc23)n1,0,0,0,0
O=C(c1ccc(N2CC3CC(C2)[C@H]2CCCC(=O)N2C3)nc1)N1CCC(Cc2ccccc2)CC1 (some centres not stated),0,0,?,?
CN1CCOc2c(C(=O)NCCN3CCNC3=O)cc(-c3cccc4[nH]ccc34)cc21,0,0,0,?
CC(NC(=O)c1csc(N2CCN(c3ccccc3F)CC2)n1)c1ccccc1 (configuration not stated),0,0,?,44.7µM
Cc1ccccc1-c1cc(O)c2c(c1)CNCCO2,0,0,0,0
COc1cccc(N2C(=O)NC(=NC3CCCC3)C23CCN(Cc2ccccc2)C3)c1 (configuration not stated),-,-,?,89.1µM
CCCc1noc(-c2cn(C3CCN(C(=O)c4ccc(N(C)C)cc4)CC3)nn2)n1,0,0,0,?
COc1ccc(Nc2ccnc(N3CCC(NC(=O)c4ccccc4Cl)CC3)n2)cc1,-,-,?,40µM
CC(=O)N1CCCN(C(=O)C2CCN(c3nccc(Nc4ccc(C)cc4)n3)CC2)CC1,-,-,?,0
SMILES,hNpr1 antagonist,Luciferase inh,NIH3T3 tox,HEK cytotox
O=C(Nc1ccc2ncnc(N3CCCC3)c2c1)c1cccc(Br)c1,0,0,14µM,18µM
O=C(Nc1ccsc1)N[C@H]1C[C@H]2C(=O)NC[C@@H](CCC(=O)N3CCCCC3)N2C1,0,0,0,0
COCCCn1c(=O)c(C(=O)N2CCN(C(=O)c3ccccc3Cl)CC2)nc2cccnc21,-,-,0,0
COc1ccc(-c2ccc3ncc(Nc4cccc(F)c4)n3n2)cn1,0,?,?,63.1µM
COc1ccc(-c2cc(N3CCC(NC(=O)Cc4ccccc4C)CC3)n[nH]2)cc1,0,0,?,?
Cc1cc(-c2cc3c(cn2)CN(Cc2ccc(F)c(F)c2)CCN3)ccn1,0,40µM,?,71µM
COc1cccc(CN2CC(O)CN(S(=O)(=O)c3ccc(F)cc3)CC2=O)c1OC (configuration not stated),-,-,?,0
CN1C[C@@H](NC(=O)Nc2ccc(F)cc2F)C[C@H]1c1nc(-c2ccc(Cl)cc2)no1,?,71µM,0,?
CCn1nc(C)c(-c2cc(C(=O)NCCc3noc(-c4ccccc4)n3)no2)c1C,0,?,?,50.1µM
CCc1noc(-c2cn(C3CCN(C(=O)c4cccc5[nH]ccc45)CC3)nn2)n1,0,0,0,?
Cc1ccc(C)c2c(C)c(C(=O)N3CCCC(O)(CN4CCCC4)C3)[nH]c12 (configuration not stated),0,0,?,?
Cc1noc(C)c1S(=O)(=O)N1CCC2(CC1)NCCc1c2[nH]c2ccccc12,0,0,?,?
Cn1ncc2c(C(=O)NCc3cccnc3)cc(-c3cccc(F)c3)nc21,-,-,?,79.4µM
O=C(c1ccc(F)cc1)N1CCCN(c2ccc3nnc(C4CC4)n3n2)CC1,-,-,0,0
CC1=C[C@@H](CN2CCN(c3ccccn3)CC2)[C@H](C(C)C)C[C@H]1Cc1nnc(-c2ccccc2)o1,0,0,?,40µM
CN(Cc1cccc(C(F)(F)F)c1)C(=O)Cc1cccc(Cl)c1,0,?,0,?
COCCCn1c(C)cc(C(=O)NCCc2noc(-c3ccccc3)n2)c1C,0,0,?,40µM
COc1ccc(CC(=O)NC2CCCc3c2[nH]c2ccccc32)cc1OC (configuration not stated),?,0,?,35µM
COc1ccc(Nc2ccnc(N3CCCC(C(=O)N4CCC(Cc5ccccc5)CC4)C3)n2)cc1 (configuration not stated),-,-,28µM,20µM
Cc1ccc2nc(C3CCN(Cc4ccc(-c5cccs5)cc4)CC3)[nH]c(=O)c2c1,0,0,?,35.5µM!
Cc1ccc(C(=O)N2CCN(c3nnc4cccc(C)n34)CC2)cc1C,0,0,0,0
Cc1ccsc1C(=O)N1CCC(Oc2ccccc2)C1 (configuration not stated),-,-,0,?
O=C(CN1CCCc2nc(-c3ccncc3)ncc2C1=O)NCc1cc(F)ccc1F,?,0,?,?
Cc1ccc(CN2Cc3[nH]cnc3C[C@H]2c2nc(-c3ccc4ccccc4c3)no2)cc1,0,63.1µM,44.7µM,63.1µM
CCCNc1cc(N2CCC(CCC(=O)NCC)CC2)ncn1,0,0,0,0
SMILES,hNpr1 antagonist,Luciferase inh,NIH3T3 tox,HEK cytotox
O=C(NC1CCN(c2ccnc3ccnn23)CC1)c1cncc(Br)c1,-,-,0,?
COC1CCC(C(=O)N2CC(COc3ccccc3)C3(C2)CN(c2ccccc2)C3)CC1 (configuration not stated),0,0,89µM,89µM
CN1Cc2ccc(NCc3ccccc3)nc2C(C)(C(=O)NCCOc2ccccc2)C1 (configuration not stated),?,63.1µM,?,?
O=C(COc1ccc(F)cc1)Nc1cnc(-c2ccccc2)nc1,0,0,0,0
Cc1cc(C)c(CNC(=O)c2nc(-c3cccc(C(F)(F)F)c3)cc3[nH]ccc23)c(=O)[nH]1,0,0,?,39.8µM
N#Cc1ccc(CN2CCCC3(C2)NC(=O)c2ccccc2O3)cc1 (configuration not stated),?,0,?,89µM
COc1ccc(C(=O)N2CCOCC3(CN(Cc4cccc(Cl)c4)C3)C2)cc1OC,0,0,?,45µM
Cn1c(CN2CCOC[C@H]2c2ncc(-c3ccc(Cl)s3)[nH]2)nc2ccccc21,?,0,89µM,?
COc1ccc(CC(=O)NC2CCCc3c2[nH]c2c(Cl)cccc32)cc1 (configuration not stated),0,0,25µM,?
